Experiment [1] deals with Androgen receptor (Homo sapiens) (UniProt P10275). Put plainly: qHTS assay to identify small molecule antagonists of the androgen receptor (AR) signaling pathway using the MDA cell line in the presence of 0.5 nM R1881 (AID 1259243). Also: nearly all actives have a fitted effect of over 50% in size. Also: potency is read from the fitted curve at half-maximal effect. Summed up: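 Antagonist mode quantitative HTS in MDA-kb2 MMTV-luciferase cells, agonist R1881 at 0.5 nM final, 16 hr exposure at 37C and 0% CO2, luminescent detection.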
Sequence of Androgen receptor (Homo sapiens) (P10275 whole entry, looked up): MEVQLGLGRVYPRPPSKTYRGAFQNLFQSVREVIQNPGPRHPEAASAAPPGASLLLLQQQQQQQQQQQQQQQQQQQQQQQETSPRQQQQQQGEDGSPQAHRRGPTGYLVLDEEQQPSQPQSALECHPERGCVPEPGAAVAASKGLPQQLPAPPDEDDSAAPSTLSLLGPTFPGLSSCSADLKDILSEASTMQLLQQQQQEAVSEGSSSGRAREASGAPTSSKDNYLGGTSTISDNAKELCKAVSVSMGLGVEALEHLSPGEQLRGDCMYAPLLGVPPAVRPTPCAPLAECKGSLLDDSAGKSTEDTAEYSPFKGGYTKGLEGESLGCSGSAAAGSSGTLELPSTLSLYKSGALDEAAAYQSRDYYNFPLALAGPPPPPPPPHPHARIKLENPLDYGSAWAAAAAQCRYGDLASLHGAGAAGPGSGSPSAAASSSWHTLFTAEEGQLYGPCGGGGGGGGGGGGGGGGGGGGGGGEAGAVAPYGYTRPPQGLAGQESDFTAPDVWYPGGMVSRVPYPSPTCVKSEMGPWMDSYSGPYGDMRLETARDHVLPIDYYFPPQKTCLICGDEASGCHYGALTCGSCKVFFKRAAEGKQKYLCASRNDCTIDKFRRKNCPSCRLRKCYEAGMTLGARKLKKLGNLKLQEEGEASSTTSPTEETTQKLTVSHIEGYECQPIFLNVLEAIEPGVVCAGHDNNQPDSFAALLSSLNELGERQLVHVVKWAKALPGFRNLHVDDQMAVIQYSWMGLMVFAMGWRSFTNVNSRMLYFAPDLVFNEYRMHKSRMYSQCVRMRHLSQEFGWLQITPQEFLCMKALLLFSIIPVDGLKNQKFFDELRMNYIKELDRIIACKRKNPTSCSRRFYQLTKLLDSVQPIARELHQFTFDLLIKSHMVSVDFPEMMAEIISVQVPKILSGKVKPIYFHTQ
(In general: qHTS replaces the single test concentration by a dilution series.)

Experiment [2] is described as follows: qHTS assay for small molecule agonists of the p53 signaling pathway - cell viability (AID 651633; calls by dose curve; also: nearly all actives have a fitted effect of over 30% in size; also: potency is read from the fitted curve at half-maximal effect). Summed up: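 p53RE-bla cells, seeded at 4,000 per well and rested 5 h at 37 C/5% CO2, received compounds in DMSO for 16 h at 37 C. CellTiter-Glo was then added, and luminescence was read after 30 min at room temperature to gauge cytotoxicity.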
Experiment [3] is described as follows: qHTS assay for small molecule disruptors of the mitochondrial membrane potential (AID 720635). Also: potency is read from the fitted curve at half-maximal effect. Put shortly:
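HepG2 cells (2,000/well) attached overnight at 37C, then took compound for 1 hr at 37C, 5% CO2. Mito-MPS dye was added for 30 min; fluorescence was read at 490/535 nm (monomers) and 540/590 nm (aggregates).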

The nature of experiment [4]: qHTS assay to identify small molecule antagonists of the androgen receptor (AR) signaling pathway - cell viability counter screen (AID 743033; also: nearly all actives have a fitted effect of over 45% in size; also: potency is read from the fitted curve at half-maximal effect).
The nature of experiment [5]: qHTS assay to identify small molecule antagonists of the thyroid receptor (TR) signaling pathway - cell viability counter screen (AID 743064). Also: nearly all actives have a fitted effect of over 50% in size. Also: potency is read from the fitted curve at half-maximal effect. Put shortly:
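Rat GH3 pituitary tumor cells stably expressing two TR response elements driving luciferase were plated, rested 4 h, then dosed with library compounds and T3 (1 nM final). After 23.5 h at 37 °C, CellTiter-Fluor was added for 30 min and fluorescence recorded.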

Experiment [6] is described as follows: qHTS assay to identify small molecule antagonists of the thyroid receptor (TR) signaling pathway (AID 743065). Also: nearly all actives have a fitted effect of over 55% in size. Also: potency is read from the fitted curve at half-maximal effect. Summed up:
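GH3.TRE-Luc rat pituitary cells carrying two TR response elements driving luciferase were plated for 4 h, given compound plus 1 nM T3 (final), and incubated 23.5 h at 37 C. ONE-Glo luminescence measured reporter inhibition; CellTiter-Fluor fluorescence tracked cytotoxicity.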

The target in experiment [7] is Estrogen receptor (Homo sapiens) (UniProt P03372). The experiment in a line: qHTS assay to identify small molecule agonists of the estrogen receptor alpha (ER-alpha) signaling pathway (AID 743075; calls by dose curve).
Sequence of Estrogen receptor (Homo sapiens) (P03372 whole entry, looked up): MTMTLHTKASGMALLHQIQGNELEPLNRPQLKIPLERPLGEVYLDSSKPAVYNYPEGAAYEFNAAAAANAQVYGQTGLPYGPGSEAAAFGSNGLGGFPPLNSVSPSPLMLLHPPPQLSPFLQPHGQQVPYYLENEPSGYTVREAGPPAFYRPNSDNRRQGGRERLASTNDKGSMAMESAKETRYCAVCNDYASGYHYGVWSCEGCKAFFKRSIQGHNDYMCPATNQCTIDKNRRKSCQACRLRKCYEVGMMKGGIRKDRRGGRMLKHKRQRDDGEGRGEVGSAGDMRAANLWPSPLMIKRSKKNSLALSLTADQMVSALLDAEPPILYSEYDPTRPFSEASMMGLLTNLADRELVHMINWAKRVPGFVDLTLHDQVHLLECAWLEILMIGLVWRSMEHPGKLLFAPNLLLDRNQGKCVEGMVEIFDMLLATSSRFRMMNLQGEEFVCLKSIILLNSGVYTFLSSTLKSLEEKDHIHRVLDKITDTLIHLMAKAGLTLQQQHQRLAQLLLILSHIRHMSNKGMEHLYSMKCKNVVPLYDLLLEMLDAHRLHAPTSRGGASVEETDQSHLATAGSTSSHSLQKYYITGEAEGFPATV
Experiment [8] is described as follows: qHTS assay to identify aromatase inhibitors - cell viability counter screen (AID 743084).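 Also: cells stimulated with testosterone during compound exposure; nearly all actives have a fitted effect of over 55% in size.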 Also: potency is read from the fitted curve at half-maximal effect.
Experiment [9] is described as follows: qHTS assay to identify small molecule agonists of the peroxisome proliferator-activated receptor delta (PPARd) signaling pathway - cell viability counter screen (AID 743211). Also: nearly all actives have a fitted effect of over 55% in size. Also: potency is read from the fitted curve at half-maximal effect. Summed up: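 Counter screen for cytotoxicity run in parallel with the PPARd reporter screen. Beta-lactamase reporter HEK293H cells exposed to compounds 17 h; ATP-based CellTiter-Glo luminescence quantified viability.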

Experiment [10] in a line: qHTS assay to identify small molecule agonists of the farnesoid-X-receptor (FXR) signaling pathway - cell viability counter screen (AID 743218). Also: nearly all actives have a fitted effect of over 45% in size. Also: potency is read from the fitted curve at half-maximal effect. Summed up: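 Viability of FXR-bla HEK 293T cells is measured by ATP-based CellTiter-Glo luminescence following 16 h compound treatment at 37 C and a prior 2 h room-temperature beta-lactamase substrate step.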
In experiment [11] the target is Nuclear receptor ROR-gamma (Homo sapiens) (UniProt P51449). Put plainly: qHTS assay to identify small molecule antagonists of the retinoid-related orphan receptor gamma (ROR-gamma) signaling pathway (AID 1159521; also: nearly all actives have a fitted effect of over 50% in size; also: potency is read from the fitted curve at half-maximal effect). Summed up: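 Cells were plated, rested 4 h at 37 C, exposed to compounds for 2 h, then given 1 uM final doxycycline hyclate to induce RORγ expression. After 16 h, ONE-Glo luminescence from the ROR response element reporter was measured.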

Experiment [12] can be described thus: qHTS assay to identify small molecule agonists of the hypoxia (HIF-1) signaling pathway (AID 1224846; active = well fitted activation curve with a large enough effect in the signal ratio in the repeat runs, not every such curve was filed as active; the % refers to the signal ratio). Put shortly:
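Agonist mode reporter screen. ME-180 cells stably expressing bla under HRE control received test compounds in DMSO for 17 hrs (37C, 5% CO2), and beta-lactamase activity was then detected with the CCF4-AM FRET substrate.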

Experiment [13] concerns the target Estrogen receptor beta (Homo sapiens) (UniProt Q92731). The experiment in a line: qHTS assay to identify small molecule antagonists of the estrogen receptor beta (ER-beta) signaling pathway (AID 1259378; active = well fitted inhibition curve with a large enough effect in the signal ratio in the repeat runs, not every such curve was filed as active; the % refers to the signal ratio; also: potency is read from the fitted curve at half-maximal effect). Put shortly: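 ER-beta-UAS-bla HEK293T (GripTite) cells in 2% charcoal-stripped FBS medium were preincubated 6 hr at 37C, dosed with compound, then stimulated with 1 nM E2 (final) for 16 hr; beta-lactamase reporter read by B/G FRET fluorescence after 2 hr substrate loading.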

The nature of experiment [14]: qHTS assay to identify small molecule antagonists of the androgen receptor (AR) signaling pathway using the MDA cell line - cell viability counter screen (AID 743041; also: nearly all actives have a fitted effect of over 45% in size; also: potency is read from the fitted curve at half-maximal effect). Summed up: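 qHTS viability read-out; MDA-kb2 AR-luc; R1881-stimulated; 16 h exposure at 37C, 0% CO2; CellTiter-Fluor, 30 min; fluorescence intensity.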
Experiment [15] is described as follows: qHTS assay for small molecule agonists of the antioxidant response element (ARE) signaling pathway - cell viability counter screen (AID 743203; calls by dose curve; also: nearly all actives have a fitted effect of over 55% in size; also: potency is read from the fitted curve at half-maximal effect). Put shortly:
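Viability counter screen: stably transfected ARE-bla HepG2 line, 16 hrs compound exposure at 37C/5% CO2, ATP-based CellTiter-Glo luminescence measured in the reporter wells.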

Experiment [16] in a line: qHTS assay for small molecule activators of the heat shock response signaling pathway (AID 743210; active = well fitted activation curve with a large enough effect in the signal ratio in the repeat runs, with a control signal flat, not every such curve was filed as active; the % refers to the signal ratio;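 also: HeLa cells with beta-lactamase reporter driven by heat shock elements; series mostly up to about 63 µM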). Put shortly:
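Activation of heat shock element-controlled beta-lactamase expression is measured in HeLa cells by LiveBLAzer FRET fluorescence, with compound exposure lasting 5 h at 37 C and substrate loading 2.5 h at room temperature.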

A short description of experiment [17]: qHTS assay to identify small molecule antagonists of the farnesoid-X-receptor (FXR) signaling pathway - cell viability counter screen (AID 743221; active = well fitted cell-killing curve with a large enough effect in the repeat runs, not every such curve was filed as active; also: nearly all actives have a fitted effect of over 50% in size; also: potency is read from the fitted curve at half-maximal effect). Summed up: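 Multiplexed counter screen: viability of FXR-bla HEK 293T cells under agonist stimulation by chenodeoxycholic acid (50 uM, final) and test compound for 16 h at 37 C, measured by CellTiter-Glo luminescence in the reporter wells.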

A short description of experiment [18]: qHTS assay to identify small molecule agonists of the vitamin D receptor (VDR) signaling pathway - cell viability counter screen (AID 743224). Also: nearly all actives have a fitted effect of over 50% in size. Also: potency is read from the fitted curve at half-maximal effect. Put shortly: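 Compounds were pin-transferred onto VDR-bla cells plated 4 h earlier; following 16 h incubation at 37C, cell viability was quantified by CellTiter-Glo luminescence after 30 min at room temperature.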

Experiment [19] is described as follows: qHTS assay to identify small molecule antagonists of the estrogen receptor alpha (ER-alpha) signaling pathway - cell viability counter screen (AID 743074; calls by dose curve;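 also: HEK293 cells carrying ER-alpha-UAS-bla reporter stimulated with 17beta-estradiol; nearly all actives have a fitted effect of over 45% in size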; also: potency is read from the fitted curve at half-maximal effect).
Experiment [20] in a line: qHTS assay to identify small molecule antagonists of the estrogen receptor alpha (ER-alpha) signaling pathway using the BG1 cell line - cell viability counter screen (AID 743081).

Experimental findings from PubChem BioAssay (Tox21) are described below.

“And” between values parts separate entries of the source, which are not always exact repeats. Equal values may be shown once. Inconclusive results are not listed. The source made the active and inactive calls. Unless noted, calls follow the shape of the dose curve; as a rule, active = well fitted curve in the direction sought with a large enough effect in the repeat runs; inconclusive = weak or mixed curves; inactive = no such curve, though single readings can be large; an effect the other way counts as inactive or inconclusive.

Sequence of Estrogen receptor beta (Homo sapiens) (Q92731 whole entry, looked up): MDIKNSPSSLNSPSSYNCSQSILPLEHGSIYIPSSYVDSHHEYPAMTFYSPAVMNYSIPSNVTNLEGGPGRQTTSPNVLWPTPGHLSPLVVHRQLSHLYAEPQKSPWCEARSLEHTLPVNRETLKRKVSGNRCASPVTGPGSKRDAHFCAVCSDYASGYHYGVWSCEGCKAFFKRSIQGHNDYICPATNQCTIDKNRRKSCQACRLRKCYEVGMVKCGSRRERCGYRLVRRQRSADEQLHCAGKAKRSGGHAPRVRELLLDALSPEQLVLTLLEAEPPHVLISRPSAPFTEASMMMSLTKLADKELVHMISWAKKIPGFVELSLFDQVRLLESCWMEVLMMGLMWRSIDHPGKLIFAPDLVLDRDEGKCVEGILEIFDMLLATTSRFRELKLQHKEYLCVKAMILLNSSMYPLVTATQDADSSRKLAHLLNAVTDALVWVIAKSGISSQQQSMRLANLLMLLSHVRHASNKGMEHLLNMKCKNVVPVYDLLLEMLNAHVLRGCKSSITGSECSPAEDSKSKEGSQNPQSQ

With `OC(Cc1ccccc1Cl)(Cn1[nH]cnc1=S)C1(Cl)CC1` (configuration not stated), the Potency in experiment [1] was 54.5 µM (active).
With `Cc1nnc2n1-c1sc(CCc3ccc(CC(C)C)cc3)cc1C(c1ccccc1Cl)=NC2C` (configuration not stated), the Potency is 23.7 µM (active) in experiment [2]; 21.1 µM (active) in experiment [3]; 15 µM (active) in [5]; 11.9 µM (active) in experiment [6]; 29.8 µM (active) in [9]; 33.5 µM (active) in [10]. Further, the Potency in experiment [11] was 29.8 µM (active). Besides, the Potency entry in experiment [4], in [7] and in [8] was “inactive” each time.
For the compound `CCN(CC)C(=O)Cl`, the Potency entry in experiment [11], in [1] and in experiment [13] was “inactive” each time. In [12], the call was inactive.
With `Nc1ccc([N+](=O)[O-])cc1`, the Potency is 1.37 µM (active) in [3]; 54.9 µM (active) in experiment [4]; 30.6 µM (active) in [14]; 61.1 µM (active) in experiment [6]; 8.63 µM (active) in experiment [1]. In experiment [11], the Potency result is “inactive”.
As for `O=[N+]([O-])c1c(Cl)c(Cl)cc(Cl)c1Cl`, the Potency entry in experiment [2], in [4], in experiment [6], in experiment [8], in [15] and in experiment [16] was “inactive” throughout. Besides, the Potency entry in experiment [9], in [17] and in experiment [18] was “inactive” throughout. For the same compound, the compound was called inactive in experiment [12].
In the case of `ClC(Cl)=C(c1ccc(Cl)cc1)c1ccccc1Cl`, the outcome in experiment [12] was inactive. Also, the values for the Potency in experiment [1] and in [13] were 9.69 µM (active) and 6.86 µM (active), respectively.
`Cc1cc(C(C)(C)c2ccc(O)c(C)c2)ccc1O`: the Potency entry in experiment [2], in experiment [14], in experiment [5], in experiment [19], in [20] and in [16] was “inactive” throughout. Further, the Potency result in experiment [17] was “inactive”. Also, the Potency in experiment [3] is 6.53 µM (active); in experiment [15], 46.2 µM (active); in [18], 33 µM (active); in experiment [1] it was 4.62 µM (active).
Consider `Nc1ccc(Cl)cc1[N+](=O)[O-]`, for which the Potency entry in experiment [16] is “inactive”.
On to `Cc1ccc(N(SC(F)(Cl)Cl)S(=O)(=O)N(C)C)cc1`, for which the Potency in experiment [3] is 17.2 µM (active); in experiment [4], 3.47 µM (active); in experiment [14] it was 54.5 µM (active); in experiment [5], 2.73 µM (active); in experiment [6], 2.17 µM (active); in experiment [8] it was 34.4 µM (active). Further, the Potency is 7.7 µM (active) in [15]; 19.5 µM (active) in experiment [9]; 13.8 µM (active) in experiment [10]; 19.5 µM (active) in [17]; 7.76 µM (active) in [18]; 15.4 µM (active) in [1]. Further, the Potency in experiment [13] was 13.7 µM (active).
Regarding `COc1cc(OC)c(OC)cc1C=O`, the Potency result in [2], in experiment [14], in experiment [7], in experiment [20], in experiment [15] and in experiment [17] was “inactive” throughout. Also, the Potency entry in experiment [11] and in [13] was “inactive” throughout. Besides, the Potency in [8] is 59.3 µM (active).
Regarding `O=C(c1ccccc1)C(Cl)Cl`, the Potency was 27.3 µM (active) in experiment [11] and 4.33 µM (active) in experiment [1].
On to `CNC(=O)Oc1cc(C)c(SC)c(C)c1`, for which the call in experiment [12] was inactive.
Regarding `c1ccc2c(c1)Sc1ccccc1N2CC1CN2CCC1CC2` (configuration not stated), the Potency in experiment [19] is 21.3 µM (active); in [15], 13.3 µM (active); in [9], 10.6 µM (active); in experiment [10], 10.6 µM (active); in experiment [17] it was 18.8 µM (active); in [18], 21.1 µM (active). Further, the Potency result in experiment [20] and in experiment [8] was “inactive” each time. For the same compound, the result in experiment [12] was inactive.
For `O=C1C(I)=CC(=C(c2cc(I)c(O)c(I)c2)c2ccccc2C(=O)O)C=C1I`, the Potency was 8.41 µM (active) and 4.22 µM (active) in experiment [3]; 29.8 µM (active) and 23.7 µM (active) in [6]. Also, the Potency entry in experiment [4], in [14], in experiment [19], in experiment [7], in experiment [20] and in experiment [8] was “inactive” in each case. Moreover, the Potency result in experiment [16], in experiment [10] and in experiment [17] was “inactive” in each case.
For `OCC(c1ccc(Cl)cc1)c1ccc(Cl)cc1`, the Potency in [3] was 27.3 µM (active); in experiment [4], 43.6 µM (active); in [5], 61.1 µM (active); in experiment [6], 61.1 µM (active). Further, the Potency result in [19], in experiment [7], in [20], in experiment [9], in [10] and in experiment [17] was “inactive” each time. For the same compound, the call in [12] was inactive.
